For 24 compounds, inhibition results are on record in ChEMBL document CHEMBL5606460, “ASAP - DENV-2 NS2B-NS3 protease fluorescence single point” (2024).

The assay has as its target Genome polyprotein (dengue virus type 2) (UniProt P29990).
[1] abbreviates: Thailand/16681/1984, Concentration 25.0 uM, Number of replicates 1.0.

SMILES strings stand for the structures. Among all 2,000 compounds or so, about 110 (5.5%) showed an effect of 50% or more. The entries come from a sample that favours strong results as a whole.

On to `CN(C)Cc1cc(C(=O)Nc2cc(Cl)cc(C(=O)NC(C)(C)CO)c2)ccn1`, for which the inhibition runs as follows: (Thailand/16681/1984, Concentration 49.5 uM, Number of replicates 2.0, Standard deviation 0.8373879793632091 %) -0.805%; (Thailand/16681/1984, Concentration 99.01 uM, Number of replicates 2.0, Standard deviation 1.3878191722501325 %) -0.768%; (Thailand/16681/1984, Concentration 198.0 uM, Number of replicates 2.0, Standard deviation 1.150645337077672 %) -0.077%.

`O=C(/C=C/c1ccc(N2CCNCC2)cc1)C(=O)N1CCOCC1`: the inhibition runs as follows: (Thailand/16681/1984, Concentration 49.5 uM, Number of replicates 2.0, Standard deviation 1.4144964098734516 %) 1.52%; (Thailand/16681/1984, Concentration 99.01 uM, Number of replicates 2.0, Standard deviation 0.4568300281843685 %) 5.18%; (Thailand/16681/1984, Concentration 198.0 uM, Number of replicates 2.0, Standard deviation 1.1436463049734074 %) 13.3%.

Take `Nc1ccc(/C=C/C(=O)C(=O)N2CCN(CCc3ccccc3)CC2)cc1`: the inhibition runs as follows: (Thailand/16681/1984, Concentration 49.5 uM, Number of replicates 2.0, Standard deviation 0.14046836541625998 %) 23.4%; (Thailand/16681/1984, Concentration 99.01 uM, Number of replicates 2.0, Standard deviation 0.26272659487750905 %) 40.1%; (Thailand/16681/1984, Concentration 198.0 uM, Number of replicates 2.0, Standard deviation 0.8058693227147314 %) 60.1%.

For `NCc1ccc(/C=C/C(=O)C(=O)N2CCOCC2)cc1`, the inhibition is, setting by setting: (Thailand/16681/1984, Concentration 49.5 uM, Number of replicates 2.0, Standard deviation 0.4887874545992688 %) 28.7%; (Thailand/16681/1984, Concentration 99.01 uM, Number of replicates 2.0, Standard deviation 0.17235835687354284 %) 48.5%; (Thailand/16681/1984, Concentration 198.0 uM, Number of replicates 2.0, Standard deviation 0.3206181572929207 %) 70.2%.

`CN(C)c1ccc(/C=C/C(=O)C(=O)N2CCOCC2)cc1`: the inhibition (Thailand/16681/1984, Concentration 49.5 uM, Number of replicates 2.0, Standard deviation 1.4993650320557768 %) amounted to 37.9%; the inhibition (Thailand/16681/1984, Concentration 99.01 uM, Number of replicates 2.0, Standard deviation 1.3662996762867583 %) stood at 59.5%; the inhibition (Thailand/16681/1984, Concentration 198.0 uM, Number of replicates 2.0, Standard deviation 0.7538742729933879 %) amounted to 78.8%.

With `O=Cc1ccc(N2CCC(C(=O)N3CCOCC3)CC2)cc1`, under setting [1], the inhibition is 13.3%.

In the case of `CN(Cc1ccc(N2CCOCC2)cc1)C(=O)C1CCN(c2ccc(C=O)cc2)CC1`, the inhibition under setting [1] stood at 13.2%.

`O=C(/C=C/c1ccccc1)C(=O)N1CCN(CCc2ccccc2)CC1`: the inhibition (Thailand/16681/1984, Concentration 49.5 uM, Number of replicates 2.0, Standard deviation 1.1058163895680901 %) is -0.075%; the inhibition (Thailand/16681/1984, Concentration 99.01 uM, Number of replicates 2.0, Standard deviation 1.051850300329286 %) is 3.22%; the inhibition (Thailand/16681/1984, Concentration 198.0 uM, Number of replicates 2.0, Standard deviation 0.9821847629012651 %) was found to be 9.52%.

For `O=Cc1ccc(N2CCC(C(=O)N3CCN(CCc4ccccc4)CC3)CC2)cc1`, under setting [1], the inhibition is 33%.

Regarding `CC(=O)N1CCC(N(C)C(=O)C2CCN(c3ccc(C=O)cc3)CC2)CC1`, the inhibition under setting [1] was 10.9%.

On to `CNC(=O)c1cc(Cl)ccc1NS(=O)(=O)c1[nH]ncc1C(=O)OC`, for which the inhibition was -1.06% (Thailand/16681/1984, Concentration 49.5 uM, Number of replicates 2.0, Standard deviation 1.242021000664882 %); 0.923% (Thailand/16681/1984, Concentration 99.01 uM, Number of replicates 2.0, Standard deviation 0.08117786480507469 %); 2.41% (Thailand/16681/1984, Concentration 198.0 uM, Number of replicates 2.0, Standard deviation 0.003820190349027435 %).

Consider `COc1cc(Cl)c(C)cc1NC(=O)C1CCN(c2ccc(C=O)cc2)CC1`, for which, under setting [1], the inhibition was found to be 13.9%.

As for `CC(C)(CNC(=O)C1CCN(c2ccc(C=O)cc2)CC1)c1cccc(Cl)c1`, the inhibition under setting [1] was determined as 10.4%.

With `N[C@H]1C[C@H](CNC(=O)[C@@H](NC(=O)OCc2ccccc2)c2ccc(OCc3ccccc3)cc2)C1`, the inhibition reads like this: (Thailand/16681/1984, Concentration 49.5 uM, Number of replicates 2.0, Standard deviation 4.035148717327061 %) -7.81%; (Thailand/16681/1984, Concentration 99.01 uM, Number of replicates 2.0, Standard deviation 3.6381547385610027 %) -5.23%; (Thailand/16681/1984, Concentration 198.0 uM, Number of replicates 2.0, Standard deviation 2.7035240962471856 %) 9.08%.

`O=Cc1ccc(N2CCC(C(=O)NC3C4CC5CC(C4)CC3C5)CC2)cc1` (configuration not stated): under setting [1], the inhibition turned out to be 6.37%.

`CN(Cc1cccc2ccccc12)C(=O)C1CCN(c2ccc(C=O)cc2)CC1`: the inhibition under setting [1] is 11.3%.

For the compound `Cc1c(C2CCNCC2)cnn1Cc1nnc(-c2ccccc2)o1`, the inhibition reads like this: (Thailand/16681/1984, Concentration 49.5 uM, Number of replicates 2.0, Standard deviation 2.3622904402078886 %) -2.18%; (Thailand/16681/1984, Concentration 99.01 uM, Number of replicates 2.0, Standard deviation 1.8884466143634908 %) -1.86%; (Thailand/16681/1984, Concentration 198.0 uM, Number of replicates 2.0, Standard deviation 1.0159128732525171 %) -0.491%.

As to `Cc1cccc(NC(=O)CNC(=O)C2CCN(c3ccc(C=O)cc3)CC2)c1C`, the inhibition under setting [1] was determined as 13%.

Turning to `Cc1cc(Cl)c2cccc(NC(=O)[C@@H]3CCCC[C@H]3N)c2n1`, under “Thailand/16681/1984, Concentration 99.9 uM, Number of replicates 2.0, Standard deviation 1.2808103574664134 %”, the inhibition was -9.95%.

`Cc1cc(CO)c2cccc(NC(=O)Cc3cccc(CN)c3)c2n1`: the inhibition runs as follows: (Thailand/16681/1984, Concentration 49.95 uM, Number of replicates 2.0, Standard deviation 1.2018993187616485 %) 15.4%; (Thailand/16681/1984, Concentration 99.9 uM, Number of replicates 2.0, Standard deviation 0.39117400474888586 %) 23.6%.

Consider `Cc1cc(CO)c2cccc(Nc3cc(O)[nH]n3)c2n1`, for which the inhibition by setting is: (Thailand/16681/1984, Concentration 49.95 uM, Number of replicates 2.0, Standard deviation 1.1262325758678584 %) 32.3%; (Thailand/16681/1984, Concentration 99.9 uM, Number of replicates 2.0, Standard deviation 0.556697154318326 %) 51.5%.

Regarding `Cc1cc(CO)c2cccc(NC(=O)COc3cccc(CN)c3)c2n1`, the inhibition is 9.18% (Thailand/16681/1984, Concentration 49.95 uM, Number of replicates 2.0, Standard deviation 1.546456211659181 %) and 7.18% (Thailand/16681/1984, Concentration 99.9 uM, Number of replicates 2.0, Standard deviation 0.8863913825569767 %).

With `Cc1cc(CO)c2cccc(CC(=O)Nc3cc(O)[nH]n3)c2n1`, the inhibition reads like this: (Thailand/16681/1984, Concentration 49.95 uM, Number of replicates 2.0, Standard deviation 0.30186854167697036 %) 9.85%; (Thailand/16681/1984, Concentration 99.9 uM, Number of replicates 2.0, Standard deviation 0.4943454438060974 %) 27.1%.

On to `Cc1cc(CO)c2cccc(NC(=O)CCN)c2n1`, for which the inhibition by setting is: (Thailand/16681/1984, Concentration 49.95 uM, Number of replicates 2.0, Standard deviation 0.675365146636023 %) 28.7%; (Thailand/16681/1984, Concentration 99.9 uM, Number of replicates 2.0, Standard deviation 0.4014376052982588 %) 91.2%.

For orientation: inhibition means the drop in the measured response relative to a control, in per cent.
